Data published in PubChem BioAssay (Tox21).
Inconclusive results are not listed. Where a call stands in place of a potency, no number is given. Activity calls are given as the source filed them. Unless noted, calls follow the shape of the dose curve; as a rule, active = well fitted curve in the direction sought with a large enough effect in the repeat runs; inconclusive = weak or mixed curves; inactive = no such curve, though single readings can be large; an effect the other way counts as inactive or inconclusive.

Experiments:
[1] = qHTS assay for small molecule agonists of the p53 signaling pathway - cell viability (AID 651633; calls by dose curve; also: nearly all actives have a fitted effect of over 30% in size; also: potency is read from the fitted curve at half-maximal effect)
Outline: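 Viability counter-read: CellTiter-Glo luminescence (30 min, room temperature) in the same p53RE-bla plates. These plates had been exposed to compounds for 16 h at 37 C.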

[2] = qHTS assay for small molecule disruptors of the mitochondrial membrane potential - cell viability (AID 720634; calls by dose curve;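 also: human HepG2 liver cancer cells; series mostly up to about 83 µM; nearly all actives have a fitted effect of over 20% in size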)
Outline: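 Human hepatoma HepG2 cells were treated for 1 hr with test chemicals, then given m-MPI dye and CellTiter-Glo. Cell viability reflects luminescence proportional to cellular ATP.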

[3] = qHTS assay to test for compound auto fluorescence at 590 nm (red) in HepG2 cells (AID 720674)
Outline: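 1 hr compound incubation on HepG2 cells, 37 C, 5% CO2; plate read ex 540 nm / em 590 nm; intensities reported as Rose Bengal sodium equivalents.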

[4] = qHTS assay to test for compound auto fluorescence at 535 nm (green) in HepG2 cells (AID 720675)
[5] = qHTS assay to test for compound auto fluorescence at 460 nm (blue) in HEK293 cells (AID 720678); also: potency is read from the fitted curve at half-maximal effect
Outline: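 Intrinsic compound fluorescence is recorded in live HEK293 cultures after overnight incubation at 37C, 5% CO2, using excitation 405 nm and emission 460 nm. Values are referenced to triamterene.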

[6] = qHTS assay to test for compound auto fluorescence at 590 nm (red) in HEK293 cells (AID 720679)
Outline: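 Red autofluorescence, HEK293 cells: 2,000 cells/well; attach 4-5 hr 37C; add 23 nL cpd or DMSO; incubate o/n 37C 5% CO2; read Ex540/Em590; Rose Bengal sodium reference.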

[7] = qHTS assay to test for compound auto fluorescence at 460 nm (blue) in HEK293 cell free culture (AID 720681); also: potency is read from the fitted curve at half-maximal effect
Outline: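 Blue fluorescence (Ex 405/Em 460 nm, triamterene-equivalent) was read immediately after pin transfer of compound or DMSO into medium (DMEM, 10% FBS) without cells.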

[8] = qHTS assay to test for compound auto fluorescence at 535 nm (green) in HEK293 cell free culture (AID 720682)
Outline: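 Measurement is a direct plate read of green fluorescence (485 nm in, 535 nm out) after compound addition to serum-supplemented DMEM lacking cells, with fluorescein used to express intensities.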

[9] = qHTS assay to test for compound auto fluorescence at 590 nm (red) in HEK293 cell free culture (AID 720683)
Outline: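 Red-channel autofluorescence of compounds in culture medium (DMEM, 10% FBS), no cells, measured at 540/590 nm. Rose Bengal sodium is the reference fluorophore for equivalence.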

[10] = qHTS assay to test for compound auto fluorescence at 590 nm (red) in HepG2 cell free culture (AID 720684)
Outline: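 Steps: dispense MEM/10% FBS medium, no cells; pin compound or DMSO vehicle; read red channel, Ex/Em 540/590 nm. Output given as Rose Bengal sodium equivalents.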

[11] = qHTS assay to test for compound auto fluorescence at 535 nm (green) in HepG2 cell free culture (AID 720686)
[12] = qHTS assay to test for compound auto fluorescence at 460 nm (blue) in HepG2 cells (AID 720687); also: potency is read from the fitted curve at half-maximal effect
Outline: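 Blue-channel autofluorescence (Ex/Em 405/460 nm, triamterene-equivalent) was measured after 1 hr compound exposure at 37 C, 5% CO2. Cells were HepG2, plated overnight at 37 C in MEM plus 10% FBS.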

[13] = qHTS assay to identify small molecule antagonists of the glucocorticoid receptor (GR) signaling pathway - cell viability counter screen (AID 720693); also: nearly all actives have a fitted effect of over 55% in size; also: potency is read from the fitted curve at half-maximal effect
[14] = qHTS assay for identifying genotoxic compounds that show differential cytotoxicity against isogenic chicken DT40 cell lines with known DNA damage response pathways - Rad54/Ku70 mutant cell line (AID 743015); also: nearly all actives have a fitted effect of over 60% in size; also: potency is read from the fitted curve at half-maximal effect
[15] = qHTS assay to identify small molecule antagonists of the androgen receptor (AR) signaling pathway - cell viability counter screen (AID 743033; also: nearly all actives have a fitted effect of over 45% in size; also: potency is read from the fitted curve at half-maximal effect)
Aromatase (Homo sapiens) = Aromatase (Homo sapiens) (UniProt P11511); assay: qHTS assay to identify aromatase inhibitors (AID 743083); also: nearly all actives have a fitted effect of over 55% in size; also: potency is read from the fitted curve at half-maximal effect
Aromatase (Homo sapiens), sequence (P11511 whole entry, looked up): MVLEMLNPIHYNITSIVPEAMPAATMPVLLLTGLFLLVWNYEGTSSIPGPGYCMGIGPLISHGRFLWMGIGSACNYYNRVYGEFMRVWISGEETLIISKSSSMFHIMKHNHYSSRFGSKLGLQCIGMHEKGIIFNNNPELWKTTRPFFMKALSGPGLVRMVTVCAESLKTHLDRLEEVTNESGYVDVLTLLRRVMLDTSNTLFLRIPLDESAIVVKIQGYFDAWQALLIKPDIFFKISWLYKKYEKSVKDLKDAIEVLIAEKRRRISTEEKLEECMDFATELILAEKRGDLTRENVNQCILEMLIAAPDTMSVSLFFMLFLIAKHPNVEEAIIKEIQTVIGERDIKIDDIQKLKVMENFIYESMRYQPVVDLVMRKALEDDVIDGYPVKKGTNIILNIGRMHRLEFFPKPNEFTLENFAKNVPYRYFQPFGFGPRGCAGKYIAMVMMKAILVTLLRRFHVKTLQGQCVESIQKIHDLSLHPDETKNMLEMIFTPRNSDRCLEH

[16] = qHTS assay to identify aromatase inhibitors - cell viability counter screen (AID 743084);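 also: cells stimulated with testosterone during compound exposure; nearly all actives have a fitted effect of over 55% in size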; also: potency is read from the fitted curve at half-maximal effect
[17] = target: Aryl hydrocarbon receptor (Homo sapiens) (UniProt P35869); assay: qHTS assay to identify small molecule that activate the aryl hydrocarbon receptor (AhR) signaling pathway (AID 743085); also: nearly all actives have a fitted effect of over 15% in size; also: potency is read from the fitted curve at half-maximal effect
Aryl hydrocarbon receptor (Homo sapiens), sequence (P35869 whole entry, looked up): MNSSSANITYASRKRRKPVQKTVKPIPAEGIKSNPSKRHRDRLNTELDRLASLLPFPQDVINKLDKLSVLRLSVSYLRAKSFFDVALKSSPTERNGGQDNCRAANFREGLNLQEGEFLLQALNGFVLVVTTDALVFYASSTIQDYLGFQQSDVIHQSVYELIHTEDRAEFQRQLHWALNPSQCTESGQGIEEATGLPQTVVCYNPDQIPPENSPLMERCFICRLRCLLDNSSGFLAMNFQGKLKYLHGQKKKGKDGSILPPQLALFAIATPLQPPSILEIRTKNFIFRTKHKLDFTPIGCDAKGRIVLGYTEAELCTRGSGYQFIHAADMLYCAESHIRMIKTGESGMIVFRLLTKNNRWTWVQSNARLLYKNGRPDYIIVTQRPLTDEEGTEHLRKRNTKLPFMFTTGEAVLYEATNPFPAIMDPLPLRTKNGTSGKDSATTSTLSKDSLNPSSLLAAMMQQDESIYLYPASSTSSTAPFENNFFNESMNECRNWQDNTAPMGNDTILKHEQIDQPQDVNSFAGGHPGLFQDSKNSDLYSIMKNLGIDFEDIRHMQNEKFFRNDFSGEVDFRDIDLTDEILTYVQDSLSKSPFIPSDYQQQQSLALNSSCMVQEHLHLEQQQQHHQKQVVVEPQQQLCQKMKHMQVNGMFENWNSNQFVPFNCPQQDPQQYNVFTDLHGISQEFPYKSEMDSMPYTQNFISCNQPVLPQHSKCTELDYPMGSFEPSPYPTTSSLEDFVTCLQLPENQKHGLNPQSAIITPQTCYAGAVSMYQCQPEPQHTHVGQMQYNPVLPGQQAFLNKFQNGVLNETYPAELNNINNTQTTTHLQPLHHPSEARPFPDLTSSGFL
Outline: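 24 h compound exposure, 37C, HepG2-derived HG2L7.5c1 cells with DRE-responsive luciferase. Readouts: fluorescence viability, then luminescence at room temperature after 30 min.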

[18] = qHTS assay to identify small molecule that activate the aryl hydrocarbon receptor (AhR) signaling pathway - cell viability counter screen (AID 743086); also: nearly all actives have a fitted effect of over 45% in size; also: potency is read from the fitted curve at half-maximal effect
Outline: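 Cytotoxicity counter screen: CellTiter-Fluor signal (30 min, 37 C) in 4000 HepG2 cells/well carrying the DRE-luciferase reporter, following 24 h compound exposure at 37 C.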

[19] = qHTS assay to identify small molecule antagonists of the estrogen receptor alpha (ER-alpha) signaling pathway - cell viability counter screen (AID 743074; calls by dose curve;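 also: HEK293 cells carrying ER-alpha-UAS-bla reporter stimulated with 17beta-estradiol; nearly all actives have a fitted effect of over 45% in size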; also: potency is read from the fitted curve at half-maximal effect)
Tags tell the direction and shape of the fitted curve or compound fluorescence and quenching.

Compound	Potency [1]	Potency [2]	outcome [3]	Potency [4]	Potency [5]	outcome [6]	Potency [7]	Potency [8]	outcome [9]	outcome [10]	Potency [11]	Potency [12]	Potency [13]	Potency [14]	Potency [15]	Potency (Aromatase (Homo sapiens))	Potency [16]	Potency [17]	Potency [18]	Potency [19]
CCC1(c2ccccc2)C(=O)NC(=O)N(C)C1=O (configuration not stated)	inactive	inactive	inactive	inactive	inactive	inactive	inactive	inactive	inactive	inactive	inactive	inactive	inactive	inactive	inactive	inactive	inactive	inactive	inactive	–
CC(C)C[C@H]1C(=O)N2CCC[C@H]2[C@]2(O)O[C@](NC(=O)[C@@H]3C[C@@H]4c5cccc6[nH]cc(c56)C[C@H]4N(C)C3)(C(C)C)C(=O)N12	inactive	inactive	inactive	inactive	inactive	inactive	inactive	inactive	inactive	inactive	inactive	inactive	inactive	29.8 µM (active)	inactive	inactive	inactive	–	–	inactive
c1csc(C2(N3CCCCC3)CCCCC2)c1	inactive	inactive	inactive	inactive	inactive	inactive	inactive	inactive	inactive	inactive	inactive	inactive	inactive	inactive	inactive	inactive	inactive	inactive	inactive	inactive
O=c1ccc2cc(O[C@@H]3O[C@H](CO)[C@@H](O)[C@H](O)[C@H]3O)c(O)cc2o1	inactive	inactive	inactive	inactive	10 µM [fluorescent] (active)	inactive	8.91 µM (active)	inactive	inactive	inactive	inactive	10 µM [fluorescent] (active)	inactive	inactive	inactive	inactive	–	inactive	–	inactive
O=C(O)CCCO	inactive	inactive	inactive	inactive	inactive	inactive	inactive	inactive	inactive	inactive	inactive	inactive	inactive	inactive	inactive	inactive	inactive	inactive	inactive	inactive
COC(=O)[C@H]1[C@@H](OC(=O)c2ccccc2)C[C@@H]2CC[C@H]1N2C	inactive	inactive	inactive	inactive	inactive	inactive	inactive	inactive	inactive	inactive	inactive	inactive	inactive	inactive	inactive	inactive	inactive	inactive	inactive	inactive
C[C@]12CC[C@H](O)C[C@H]1CC[C@@H]1[C@@H]2CC[C@]2(C)[C@@H](c3ccc(=O)oc3)C[C@H]3O[C@]132	0.75 µM (active)	inactive	inactive	inactive	inactive	inactive	inactive	inactive	inactive	inactive	inactive	inactive	2.68 µM (active)	13.3 µM (active)	1.34 µM (active)	inactive	inactive	inactive	inactive	1.34 µM (active)
O=C1C=C2C=C[C@@H]3C[C@@]2(O1)[C@H]1CCCCN31	inactive	inactive	inactive	inactive	inactive	inactive	inactive	inactive	inactive	inactive	inactive	inactive	inactive	5.96 µM (active)	inactive	13.3 µM (active)	23.7 µM (active)	inactive	15 µM (active)	inactive
CCc1cc(OC)c(C[C@@H](C)N)cc1OC	inactive	inactive	inactive	inactive	inactive	inactive	inactive	inactive	inactive	inactive	inactive	inactive	inactive	71.4 µM (active)	inactive	inactive	inactive	inactive	–	inactive
CC(C)[C@H]1C(=O)N2CCC[C@H]2[C@]2(O)O[C@](NC(=O)[C@@H]3C[C@@H]4c5cccc6[nH]cc(c56)C[C@H]4N(C)C3)(C(C)C)C(=O)N12	inactive	inactive	inactive	inactive	inactive	inactive	inactive	inactive	inactive	inactive	inactive	inactive	inactive	26.6 µM (active)	inactive	inactive	inactive	inactive	–	inactive
C=CCC1([C@@H](C)CCC)C(=O)NC(=O)NC1=O	inactive	inactive	inactive	inactive	inactive	inactive	inactive	inactive	inactive	inactive	inactive	inactive	inactive	–	inactive	inactive	inactive	inactive	inactive	inactive
OC[C@@H](O)[C@H]1O[C@@H]2O[C@@H](C(Cl)(Cl)Cl)O[C@@H]2[C@H]1O	–	inactive	inactive	inactive	inactive	inactive	inactive	inactive	inactive	inactive	inactive	inactive	inactive	inactive	inactive	inactive	inactive	inactive	inactive	inactive
C[C@@H]1[C@@H]2Cc3ccc(O)cc3[C@@]1(C)CCN2CC1CC1	inactive	inactive	inactive	inactive	inactive	inactive	inactive	inactive	inactive	inactive	inactive	inactive	inactive	inactive	inactive	inactive	inactive	inactive	inactive	inactive
O=C1Nc2ccc(Cl)cc2C(c2ccccc2Cl)=NC1O (configuration not stated)	inactive	inactive	inactive	inactive	inactive	inactive	inactive	inactive	inactive	inactive	inactive	inactive	inactive	inactive	inactive	inactive	inactive	inactive	inactive	inactive
Clc1ccc(C(Cn2ccnc2)OCc2csc3c(Cl)cccc23)c(Cl)c1 (configuration not stated)	–	inactive	inactive	inactive	inactive	inactive	inactive	inactive	inactive	inactive	inactive	inactive	inactive	–	–	4.03 µM (active)	inactive	inactive	inactive	inactive
CNC(C)CC1CCCCC1 (configuration not stated)	inactive	inactive	inactive	inactive	inactive	inactive	inactive	inactive	inactive	inactive	inactive	inactive	inactive	–	–	inactive	inactive	inactive	inactive	inactive
c1ccc(C2(N3CCCC3)CCCCC2)cc1	26.6 µM (active)	inactive	inactive	inactive	inactive	inactive	inactive	inactive	inactive	inactive	inactive	inactive	26.8 µM (active)	7.5 µM (active)	inactive	inactive	inactive	26.6 µM (active)	inactive	inactive
CN[C@]1(c2ccccc2Cl)CCCCC1=O	inactive	inactive	inactive	inactive	inactive	inactive	inactive	inactive	inactive	inactive	inactive	inactive	inactive	inactive	inactive	inactive	inactive	inactive	inactive	–
CC(C)=CCN1CC[C@]2(C)c3cc(O)ccc3C[C@H]1[C@H]2C	inactive	inactive	inactive	inactive	inactive	inactive	inactive	inactive	inactive	inactive	inactive	inactive	inactive	27.3 µM (active)	inactive	inactive	inactive	inactive	inactive	inactive
NCC[C@H](O)C(=O)N[C@@H]1C[C@H](N)[C@@H](O[C@H]2O[C@H](CN)[C@@H](O)[C@H](O)[C@H]2N)[C@H](O[C@@H]2O[C@H](CO)[C@@H](O)[C@H]2O)[C@H]1O	inactive	inactive	inactive	inactive	inactive	inactive	inactive	inactive	inactive	inactive	inactive	inactive	inactive	inactive	inactive	inactive	inactive	inactive	inactive	inactive
CC(N)Cc1ccc2c(c1)OCO2 (configuration not stated)	inactive	inactive	inactive	inactive	inactive	inactive	inactive	inactive	inactive	inactive	inactive	inactive	inactive	inactive	inactive	inactive	inactive	inactive	inactive	inactive
O=C(NC(=O)c1c(F)cccc1F)Nc1ccc(Cl)c(Oc2ncc(C(F)(F)F)cc2Cl)c1	–	inactive	inactive	inactive	inactive	inactive	inactive	inactive	inactive	inactive	inactive	inactive	inactive	–	inactive	inactive	inactive	inactive	inactive	inactive
c1ccc2c(c1)Sc1ccccc1N2C[C@@H]1CN2CCC1CC2	inactive	inactive	inactive	inactive	inactive	inactive	inactive	inactive	inactive	inactive	inactive	inactive	inactive	inactive	inactive	inactive	inactive	inactive	inactive	inactive
CN[C@@H](C)Cc1ccccc1	inactive	inactive	inactive	inactive	inactive	inactive	inactive	inactive	inactive	inactive	inactive	inactive	inactive	inactive	inactive	inactive	inactive	–	inactive	inactive
CC(=O)[C@@]1(O)CC[C@H]2[C@@H]3CCC4=CC(=O)CC[C@]4(C)C3(F)[C@@H](O)C[C@@]21C (some centres not stated)	inactive	inactive	inactive	inactive	inactive	inactive	inactive	inactive	inactive	inactive	inactive	inactive	inactive	inactive	inactive	inactive	inactive	inactive	inactive	inactive
